# Measurements reported in the OligoGym collection.
# Molecular target: FASN
# Experiment: pooled miR-30 sensor sort-seq; sequence = guide strand
# Details: shRNA
# Further: reference of the scale not given here.
row,Sequence,sensor-assay potency score (higher = more potent)
1,TTGACAGCAGCCAAGTCGCGGA,-0.675
2,TCGAAGAAGAAGGAGAGCCGGT,0.123
3,TTGATGATCAGGTCCACGGCGG,0.0156
4,TCCACGAACTCAAACACCGGGG,-1.02
5,TTGTACTCGGCGGAGGACGTGC,-0.733
6,TTCAGGAAGATAGCCATGCCGA,-1.28
7,TTCCTCGGAGTGAATCTGGGTT,0.14
8,TTGGAGAGCAGCACACACCGGA,-0.273
9,TTGTTGACATTGTACTCGGCGG,-1.03
10,TACTTTCCCGTCGCATACCTGG,-1.06
11,TTCTCTGACACCTCGAAGGCAC,-0.474
12,TTCTTTGATGCACTGTCCCCTC,-0.75
13,TTGCACACCAGGAGGTCGGCGC,-0.835
14,ATAGGTGACTTCCAGCAGCAGC,-1.01
15,TAGCCCACGAGTGTCTCGGGGT,-0.532

# Molecular target: FBLIM1
# Experiment: as above
# Details: shRNA
row,Sequence,sensor-assay potency score (higher = more potent)
1,TGAAGAGCTGCATAGGTGCAGC,-0.713
2,TTCTCAACAGGTTCTGCCGGGG,-0.331
3,TCTAAGTCTGCAATGAGTGAGG,-0.617
4,TTTCCTGTAGAAGTCGTCCAGG,-0.297
5,TTTCATGGAAGTTTCTTCCCAT,0.731
6,TAGACAGGAAACTCTGGCCCAG,-0.916
7,TTGAAGAGCTGCATAGGTGCAG,0.627
8,TAATAAACCAGTAGACAGGAAA,-1.08
9,TCTGGTAGAAGCTCTGCCCAGC,-0.202
10,TTTCTCAACAGGTTCTGCCGGG,0.497
11,TCGACAGACAGGAGGATCCTGC,-0.78
12,TTCTGGTAGAAGCTCTGCCCAG,-1.24

# Molecular target: FBXL21
# Experiment: as above
# Details: shRNA
row,Sequence,sensor-assay potency score (higher = more potent)
1,TTAACATGAGTCTCGCTTGAGA,-0.687
2,AACAACATTAACTCTAGGGGAA,-0.232
3,TGCATAACAACATTAACTCTAG,-0.667
4,TTCAGTGTGAATTTCATCTAGG,0.327
5,TTTAATGATCTGCTGAATGAGA,-0.579
6,TCACACAGTCTTACAAACCTGA,0.117
7,TTCTTTGAAGAACGTCTCGAAT,-1.19
8,TTGAGTTGATAAAAACAACTGT,0.22
9,TAGAGTGTCACTATTATTGGCC,0.27
10,TAACAACATTAACTCTAGGGGA,-0.101
11,TCAAATTCAAACTTTCTCCAAA,-0.476
